We go through 27 compounds from PubChem BioAssay (NCATS).

The structures appear in SMILES notation. “And” between values parts separate entries of the source, which are not always exact repeats. Equal entries are not always repeated. Records with an inconclusive call do not appear. A number with no mark means an inactive call. The source made the active and inactive calls. Calls come from the whole dose curve; as a rule, active = well fitted curve in the direction sought with a large enough effect; inconclusive = small, poorly fitted or top-dose-only effect, or another doubt; inactive = no such curve, though single readings can be large; an effect the other way counts as inactive or inconclusive.

The target in experiment [1] is Cellular tumor antigen p53 (Homo sapiens) (UniProt P04637). Kind of experiment: Primary qHTS for small molecule compounds that upregulate eGFP-tagged delta133p53alpha (in N-terminal) cells. (AID 2060322).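 For activation: series mostly up to about 56 µM; 0% = DMSO vehicle and 100% = reference activator.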 Note: nearly all actives have a fitted effect of over 75% in size. Note: potency is the fitted concentration of half-maximal effect. The following applies: NCI-H358 eGFP-delta133p53alpha fluorescence, 24 h; activation: active compounds read high. In a few lines: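 NCI-H358 cells pre-induced 24 h with 10 ng/ml doxycycline to express N-terminal eGFP-delta133p53alpha, then dosed 24 h at 37C without doxycycline; fixed, Hoechst-stained, GFP intensity by laser scanning cytometry, normalized to DMSO (0%) and 57.5 uM 5-azacytidine (100%).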

In experiment [2] the target is Aldehyde dehydrogenase, mitochondrial (Homo sapiens) (UniProt P05091). Kind of experiment: qHTS for Inhibitors of the Aldehyde Dehydrogenase Family (ALDH2) Primary screen (AID 2061308;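 note: plate controls were vehicle for no effect and reference inhibitor for full effect; nearly all actives have a fitted effect of over 55% in size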). (qHTS replaces the single test concentration by a dilution series.)
The target in experiment [3] is Retinaldehyde dehydrogenase 3 (Homo sapiens) (UniProt P47895). The experiment in a line: qHTS for Inhibitors of the Aldehyde Dehydrogenase Family (ALDH1A3) Validation screen (AID 2061312). Note: % is set by controls: 0 for no effect and ±100 for the full control effect; nearly all actives have a fitted effect of over 45% in size.
For experiment [4] the target is unchanged. Kind of experiment: qHTS for Inhibitors of the Aldehyde Dehydrogenase Family (ALDH1A3) Primary screen (AID 2061315).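 Note: plate controls were DMSO vehicle for no effect and reference inhibitor for full effect.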

Cellular tumor antigen p53 (Homo sapiens), sequence (P04637 whole entry, looked up): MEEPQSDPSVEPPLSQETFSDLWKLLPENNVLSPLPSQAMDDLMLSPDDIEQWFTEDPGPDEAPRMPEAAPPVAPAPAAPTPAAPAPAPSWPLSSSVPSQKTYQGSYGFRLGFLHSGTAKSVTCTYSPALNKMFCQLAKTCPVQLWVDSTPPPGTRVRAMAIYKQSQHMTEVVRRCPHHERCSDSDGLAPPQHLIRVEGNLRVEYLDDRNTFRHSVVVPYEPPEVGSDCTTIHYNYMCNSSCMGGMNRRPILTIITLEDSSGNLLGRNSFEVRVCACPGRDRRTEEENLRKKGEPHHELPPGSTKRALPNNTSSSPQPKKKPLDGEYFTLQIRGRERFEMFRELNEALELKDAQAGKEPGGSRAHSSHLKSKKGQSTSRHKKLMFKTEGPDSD

In the case of `c1ccc(-c2ncc(CN3CCN(c4ncccn4)CC3)[nH]2)cc1`, the activation in experiment [1] is -2.39%. Besides, the Potency entry in experiment [2], in experiment [3] and in experiment [4] was “inactive” each time.
Take `O=C(Nc1ccc(S(=O)(=O)Nc2nccs2)cc1)C(c1ccccc1)c1ccccc1`: the activation in experiment [1] was -2.86%. Also, the Potency result in experiment [2], in experiment [3] and in experiment [4] was “inactive” throughout.
In the case of `Cc1cc(C)nc(NS(=O)(=O)c2ccc(NC(=S)NC(=O)COc3ccc(Br)cc3Cl)cc2)n1`, the activation in experiment [1] was -6.21%. Further, the Potency result in experiment [2], in experiment [3] and in experiment [4] was “inactive” each time.
As to `COc1ccccc1CN[C@H]1CCCN[C@H]1c1ccccc1`, the activation in experiment [1] is -3.82%. Further, the Potency entry in experiment [2], in experiment [3] and in experiment [4] was “inactive” throughout.
`C[C@@H](O)[C@H](NC(=O)c1ccc(C#Cc2ccc(CN3CCOCC3)cc2)cc1)C(=O)NO`: the activation in experiment [1] is -6.68%. The Potency entry in experiment [2], in experiment [3] and in experiment [4] was “inactive” throughout.
For `CCNC(=O)C1CC(F)(c2ccc(CN3CCCC3)c(F)c2)C1` (stereo not drawn), the activation in experiment [1] was -9.07%. Moreover, the Potency entry in experiment [2], in experiment [3] and in experiment [4] was “inactive” in each case.
With `Cc1nc(C)c(-c2ccc(C3CCC(CC(=O)O)CC3)cc2)nc1C(N)=O` (stereo not drawn), the activation in experiment [1] is -13.4%. The Potency result in experiment [2], in experiment [3] and in experiment [4] was “inactive” in each case.
Regarding `Nc1ncnc2c1ncn2[C@H]1CCCO1`, in experiment [1], the activation is -5.73%. The Potency entry in experiment [2], in experiment [3] and in experiment [4] was “inactive” in each case.
`O=C(Nc1cccc(C(F)(F)F)c1)Nc1ccc(Br)cc1-c1nn[nH]n1`: the activation in experiment [1] is -5.73%. Also, the Potency entry in experiment [2], in experiment [3] and in experiment [4] was “inactive” each time.
Regarding `CCCCOc1ccc(-c2cncc(C(=O)NCc3cccnc3N3CCOCC3)c2)cc1Cl`, the activation in experiment [1] is 7.64%. Moreover, the Potency entry in experiment [2], in experiment [3] and in experiment [4] was “inactive” each time.
With `O=C(NCCN1CCOCC1)c1cc2c(Oc3ccc(NC(=O)C4(C(=O)Nc5ccc(F)cc5)CC4)cc3)ccnc2[nH]1`, the activation in experiment [1] was 10%. Further, the Potency entry in experiment [2], in experiment [3] and in experiment [4] was “inactive” each time.
On to `CC[C@H](C(=O)Nc1ccccc1N1CCCC1)c1ccccc1`, for which the activation in experiment [1] was 2.86%. For the same compound, the Potency result in experiment [2], in experiment [3] and in experiment [4] was “inactive” in each case.
For `CN1CCC(Nc2nc(Nc3ccc(Oc4ccccc4)cc3)c3c(=O)[nH]cc(Br)c3n2)CC1`, the Potency in experiment [1] was 10.7 µM (active). For the same compound, the Potency result in experiment [2], in experiment [3] and in experiment [4] was “inactive” each time.
For `CCCC(Nc1nc(-c2ccc(NC(=O)NCC)c(OC)c2)ncc1C)c1cccnc1` (stereo not drawn), the activation in experiment [1] was -2.86%. For the same compound, the Potency result in experiment [2], in experiment [3] and in experiment [4] was “inactive” each time.
With `C=CC(C)(O)CC[C@@H]1[C@@]2(C)CCCC(C)(C)C2CC[C@@]1(C)O` (stereo partly drawn), the activation in experiment [1] is 1.91%. The Potency entry in experiment [2], in experiment [3] and in experiment [4] was “inactive” throughout.
As for `CN(C1CCc2c(c3ccccc3n2CC(=O)O)C1)S(=O)(=O)c1ccc(F)cc1` (stereo not drawn), the activation in experiment [1] was -3.55% and 0% and -0.955%. The Potency result in experiment [2], in experiment [3] and in experiment [4] was “inactive” in each case.
With `CCN1CCN(Cc2ccc(NC(=O)c3ccc(C)c(Oc4ncnc5[nH]c(C)cc45)c3)cc2C(F)(F)F)CC1`, the Potency in experiment [1] is 23.9 µM (active). For the same compound, the Potency result in experiment [2], in experiment [3] and in experiment [4] was “inactive” each time.
With `C#CCN(Cc1cc2c(=O)n(C)c(CN3CCN(C)CC3)nc2cc1Cl)c1ccc(C(=O)NCc2cccnc2)cc1`, the activation in experiment [1] was 0.955%. In addition, the Potency entry in experiment [2], in experiment [3] and in experiment [4] was “inactive” throughout.
Take `O=C(NCc1ccccn1)Nc1nnc(-c2ccco2)o1`: the activation in experiment [1] is 11.9%. Further, the Potency entry in experiment [2], in experiment [3] and in experiment [4] was “inactive” each time.
`COc1cc2c(cc1OC)-c1[nH]nc(Nc3cccc(F)c3)c1C2`: in experiment [1], the activation is 6.68%. Moreover, the Potency result in experiment [2], in experiment [3] and in experiment [4] was “inactive” each time.
`O=C(N[C@H](Cc1ccccc1)C(=O)O)c1sc2cc(F)ccc2c1Cl`: the activation in experiment [1] is -9.55%. The Potency result in experiment [2], in experiment [3] and in experiment [4] was “inactive” in each case.
Regarding `COc1cnc(-n2cnc(C)n2)c2[nH]cc(C(=O)C(=O)N3CCN(C(=O)c4ccccc4)CC3)c12`, in experiment [1], the activation was 3.34%. Also, the Potency result in experiment [2], in experiment [3] and in experiment [4] was “inactive” in each case.
As for `CCCN1CCC[C@@H](c2cccc(S(C)(=O)=O)c2)C1`, the activation in experiment [1] is -7.64%. For the same compound, the Potency result in experiment [2], in experiment [3] and in experiment [4] was “inactive” throughout.
Take `CCOC(=O)Nc1cc(-c2ccc(C)c(NS(C)(=O)=O)c2)nn2c(C)nnc12`: in experiment [1], the activation was 22.9%. In addition, the Potency entry in experiment [2], in experiment [3] and in experiment [4] was “inactive” throughout.
With `CC(C)C(=O)c1cn(CC(=O)COc2ccc(Oc3ccccc3)cc2)c2ccc(C(=O)O)cc12`, the activation in experiment [1] was 6.68%. For the same compound, the Potency entry in experiment [2], in experiment [3] and in experiment [4] was “inactive” each time.
As for `CCNC(=O)[C@H]1O[C@H](n2cnc3c(NCC(c4ccccc4)c4ccccc4)nc(C(=O)NCCNC(=O)NC4CCN(c5ccccn5)CC4)nc32)[C@H](O)[C@@H]1O`, in experiment [1], the activation was -9.55%. The Potency result in experiment [2], in experiment [3] and in experiment [4] was “inactive” in each case.
Regarding `Cc1ccc(C)c(OCCn2cc(C(=O)O)c3ccccc32)c1`, in experiment [1], the activation was 7.16%. The Potency entry in experiment [2], in experiment [3] and in experiment [4] was “inactive” in each case.
